Assay [1] in a line: liver-stage malaria parasite growth inhibition, primary screen, cell-based, HepG2, luciferase luminescence, HepG2 viability (AID 624349).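 Also: 100% = mean of DMSO negative control wells on the same plate.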 The conditions noted are these: P. berghei liver stage in HepG2, luciferase luminescence, concentration not given here; parasite load remaining: stronger effect = lower value; viability: measured here: HepG2 viability without parasites.
The nature of assay [2]: sensitizers of A549 cells to miR-34 induction, primary screen, imaging, A549 dox-inducible miR-34, nuclei and caspase counts (AID 1347080;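 active = compounds whose cell count with miR-34 switched on is under 0.7 times the count with it off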). The settings on record: A549 miR-34 inducible, Hoechst nuclei count, 48 h.
Assay [3] is described as follows: inhibitors of Cryptococcus chitosan production, flow cytometry, Cibacron Brilliant Red staining (AID 1347148; call rule not given here;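 also: compound exposure lasted three days at 37 degrees C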). The conditions noted are these: Cryptococcus neoformans chitosan, stronger effect = lower value; at 10 µM unless noted. On the technique in general: Flow cytometry measures light scatter and fluorescence of single cells or particles in a stream.
The target of assay [4] is ATP-dependent translocase ABCB1 (Homo sapiens) (UniProt P08183). Briefly: MDR1 (ABCB1) efflux transporter inhibition, cell-based (AID 377; in the data active = fluorescence slope change above about 50%). The conditions noted are these: MDR1-expressing cells, fluorescent substrate accumulation slope; stronger effect = higher value; concentration not given here.
Chain of ATP-dependent translocase ABCB1 (Homo sapiens) (P08183 whole entry, looked up): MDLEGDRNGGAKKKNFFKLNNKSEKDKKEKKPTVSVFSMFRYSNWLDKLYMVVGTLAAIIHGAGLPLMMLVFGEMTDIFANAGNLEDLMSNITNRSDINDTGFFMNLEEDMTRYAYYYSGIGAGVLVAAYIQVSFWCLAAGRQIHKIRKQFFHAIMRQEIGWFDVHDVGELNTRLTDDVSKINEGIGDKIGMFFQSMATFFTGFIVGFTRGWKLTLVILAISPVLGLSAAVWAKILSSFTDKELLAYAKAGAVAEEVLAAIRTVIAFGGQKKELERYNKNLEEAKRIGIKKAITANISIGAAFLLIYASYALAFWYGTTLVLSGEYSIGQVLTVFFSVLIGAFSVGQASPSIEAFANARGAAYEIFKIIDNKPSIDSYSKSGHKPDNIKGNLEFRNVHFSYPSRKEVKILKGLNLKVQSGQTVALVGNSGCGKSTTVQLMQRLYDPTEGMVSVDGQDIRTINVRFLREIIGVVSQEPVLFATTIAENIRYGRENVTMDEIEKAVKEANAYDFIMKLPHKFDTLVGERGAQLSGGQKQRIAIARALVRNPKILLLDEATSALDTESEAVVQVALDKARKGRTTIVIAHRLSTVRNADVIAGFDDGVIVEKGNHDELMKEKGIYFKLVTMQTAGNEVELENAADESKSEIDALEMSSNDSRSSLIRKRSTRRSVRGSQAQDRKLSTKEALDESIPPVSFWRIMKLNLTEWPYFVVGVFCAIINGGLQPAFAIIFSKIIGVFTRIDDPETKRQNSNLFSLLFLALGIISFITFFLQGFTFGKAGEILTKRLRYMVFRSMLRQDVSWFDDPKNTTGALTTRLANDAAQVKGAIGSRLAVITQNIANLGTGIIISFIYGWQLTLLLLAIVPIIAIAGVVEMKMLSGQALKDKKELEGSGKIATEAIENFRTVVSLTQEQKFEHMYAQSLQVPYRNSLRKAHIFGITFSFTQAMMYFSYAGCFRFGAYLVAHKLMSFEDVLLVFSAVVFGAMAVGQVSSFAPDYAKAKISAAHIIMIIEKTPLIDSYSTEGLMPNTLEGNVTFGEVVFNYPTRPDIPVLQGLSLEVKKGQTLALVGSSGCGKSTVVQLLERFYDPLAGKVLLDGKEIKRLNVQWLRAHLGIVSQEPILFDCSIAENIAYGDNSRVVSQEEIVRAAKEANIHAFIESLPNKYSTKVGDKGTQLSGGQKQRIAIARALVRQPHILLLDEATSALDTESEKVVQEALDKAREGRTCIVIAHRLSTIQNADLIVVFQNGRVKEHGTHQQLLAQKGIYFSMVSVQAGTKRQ
Assay [5] can be described thus: polyglutamine-triggered caspase-3 activation inhibitors, cell-based (AID 1583). The conditions noted are these: polyglutamine-induced caspase-3 activation, cell assay; stronger effect = higher value;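 tested at 10 µM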.
The nature of assay [6]: suppressors of polyQ aggregation in yeast, 75Q-TubU reporter (AID 1593). The conditions noted are these: Yeast 75Q polyglutamine aggregation reporter.
Assay [7] is described as follows: rescue of polyQ-huntingtin neuronal dysfunction in worms, whole organism, C. elegans mechanosensory neurons, N-terminal huntingtin (AID 1599). The conditions noted are these: touch response, stronger effect = higher value.
A short description of assay [8]: inhibitors of mitochondrial cytochrome c release, biochemical, purified mitochondria (AID 1603).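 Also: mouse liver mitochondria challenged with calcium chloride; signal normalized to the plate average as 100%.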 The settings on record: stronger effect = lower value.
A short description of assay [9]: inhibitors of polyQ protein aggregation (AID 1604). The settings on record: polyglutamine-induced protein aggregation inhibition assay; stronger effect = higher value; tested at 2.5 µM.
Assay [10] in a line: enhancers of glutamate uptake in motor neurons, MN-1 cell line (AID 1612).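 Also: tested at 1 µM final; 0% = mean of DMSO vehicle wells on each plate; positive means more glutamate uptake than control and negative means less.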 The settings on record: MN-1 motor neuron cells, stronger effect = higher value.
Assay [11] is described as follows: reducers of polyQ inclusions in PC12 cells, cell-based, NGF-treated PC12, GFPQ80 (AID 1614).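 Also: lower means fewer inclusions and 0 means no inclusions at all.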 The conditions noted are these: PC12 NGF-treated GFP-polyQ80 inclusion reduction.
The nature of assay [12]: suppressors of polyglutamine aggregation in yeast, 75Q-TubH (AID 1616). The conditions noted are these: S. cerevisiae 75Q-TubH polyglutamine aggregation suppression; stronger effect = higher value.
Assay [13] in a line: circadian clock period modulators, cell-based, LOPAC library, luminescence reporter (AID 2774; call rule not given here;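 also: values are relative to mean of DMSO wells on each plate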). The conditions noted are these: circadian reporter cells, at 7 µM, actives lie on both sides.
Assay [14] relates to Hepatitis C virus NS3 helicase. Briefly: HCV NS3 helicase inhibitors, primary screen, biochemical, fluorescence polarization, LOPAC1280 library (AID 687035; in the data active = inhibition above about 37%). The settings on record: Purified HCV NS3 helicase, Cy5-dT15 ssDNA binding fluorescence polarization; stronger effect = higher value; concentration not given here. (In fluorescence polarisation assays a small probe gives low polarisation when free and higher when bound to something large.)

A short description of assay [15]: Cy5 fluorescence quenching or enhancement artefacts, artefact control for HCV NS3 helicase inhibitor project, biochemical, LOPAC1280 (AID 687037; call rule not given here). The conditions noted are these: Cy5-DNA-NS3h complex fluorescence interference counterscreen.
The target in assay [16] is NAD(+) hydrolase SARM1 (Homo sapiens) (UniProt Q6SZW1). Nature of the assay: SARM1 TIR NADase inhibitors, cell lysate, NAD-Glo luminescence (AID 1508614;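 active = compound whose remaining NAD level is above about 45 nM, limit read from the data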;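 also: higher remaining NAD means stronger inhibition of SARM1 NADase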). The settings on record: SAM-TIR HEK293T lysate NADase, at 1 µM, stronger effect = higher value.
Chain of NAD(+) hydrolase SARM1 (Homo sapiens) (Q6SZW1 whole entry, looked up, the tested form may be a part): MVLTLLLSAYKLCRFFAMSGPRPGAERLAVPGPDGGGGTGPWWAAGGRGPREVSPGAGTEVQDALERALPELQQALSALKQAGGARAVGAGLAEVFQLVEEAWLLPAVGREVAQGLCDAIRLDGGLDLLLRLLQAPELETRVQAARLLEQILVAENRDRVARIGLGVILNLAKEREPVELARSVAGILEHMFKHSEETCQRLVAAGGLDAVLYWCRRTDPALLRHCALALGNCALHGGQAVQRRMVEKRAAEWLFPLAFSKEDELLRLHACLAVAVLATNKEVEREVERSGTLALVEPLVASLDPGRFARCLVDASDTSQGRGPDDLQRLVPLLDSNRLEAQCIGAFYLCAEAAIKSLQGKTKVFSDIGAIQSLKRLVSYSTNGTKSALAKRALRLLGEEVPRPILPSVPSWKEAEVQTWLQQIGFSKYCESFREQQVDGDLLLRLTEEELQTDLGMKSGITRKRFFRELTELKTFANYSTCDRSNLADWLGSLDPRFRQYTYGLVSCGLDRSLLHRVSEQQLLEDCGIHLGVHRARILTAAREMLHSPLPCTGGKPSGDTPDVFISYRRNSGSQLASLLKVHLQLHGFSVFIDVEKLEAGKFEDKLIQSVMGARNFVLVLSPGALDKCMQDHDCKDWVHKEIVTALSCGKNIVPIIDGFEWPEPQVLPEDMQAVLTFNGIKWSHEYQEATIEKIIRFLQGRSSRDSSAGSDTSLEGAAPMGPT
Assay [17] deals with Mitogen-activated protein kinase 7 (Homo sapiens) (UniProt Q13164). Nature of the assay: ERK5 transactivation activators in reporter cells, primary screen, cell-based, HTS (AID 1508626;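 active = luciferase signal above three times the same-plate solvent-only control wells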;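 also: luciferase driven by Gal4-ERK5 fusion binding five Gal4 sites before minimal TATA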). The settings on record: HeLa Gal4-ERK5 transactivation, 18 h, at 5 µM, stronger effect = higher value.
Chain of Mitogen-activated protein kinase 7 (Homo sapiens) (Q13164 whole entry, looked up, the tested form may be a part): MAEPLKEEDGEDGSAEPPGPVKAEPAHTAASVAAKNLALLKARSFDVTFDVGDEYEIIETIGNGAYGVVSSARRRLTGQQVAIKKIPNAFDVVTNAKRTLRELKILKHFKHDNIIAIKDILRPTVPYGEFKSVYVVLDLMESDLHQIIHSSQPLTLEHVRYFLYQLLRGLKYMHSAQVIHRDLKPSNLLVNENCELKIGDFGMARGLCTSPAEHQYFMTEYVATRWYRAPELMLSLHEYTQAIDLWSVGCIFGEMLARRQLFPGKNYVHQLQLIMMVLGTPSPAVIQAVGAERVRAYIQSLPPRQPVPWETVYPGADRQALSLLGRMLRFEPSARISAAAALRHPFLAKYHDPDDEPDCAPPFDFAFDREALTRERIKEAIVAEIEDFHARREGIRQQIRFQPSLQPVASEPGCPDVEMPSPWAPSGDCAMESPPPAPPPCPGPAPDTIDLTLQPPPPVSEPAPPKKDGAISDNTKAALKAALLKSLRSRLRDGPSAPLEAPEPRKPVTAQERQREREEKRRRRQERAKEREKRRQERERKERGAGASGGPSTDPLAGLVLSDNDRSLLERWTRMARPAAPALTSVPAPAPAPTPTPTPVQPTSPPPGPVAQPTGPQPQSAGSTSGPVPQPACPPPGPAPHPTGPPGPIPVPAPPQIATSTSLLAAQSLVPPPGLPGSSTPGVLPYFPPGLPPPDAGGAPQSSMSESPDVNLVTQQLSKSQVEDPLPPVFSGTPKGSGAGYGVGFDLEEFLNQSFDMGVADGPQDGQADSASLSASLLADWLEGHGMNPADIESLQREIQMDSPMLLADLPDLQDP
The nature of assay [18]: hESC survival regulators, cell-based (AID 493140; call rule not given here;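 also: cells exposed to compounds for four days before counting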). The conditions noted are these: human embryonic stem cell survival screen; stronger effect = higher value.
Where [19] appears, read: stronger effect = lower value, cell number ratio, induced over uninduced.
The mark [20] stands for this setting: measured here: relative caspase fold change +Dox/-Dox.
Where [21] appears, read: measured here: total cells with miR-34 induction, stronger effect = lower value.
[22] abbreviates: measured here: total cells without miR-34 induction.

As a reminder, the viability is a read-out of living cells in per cent, often relative to untreated cells. A word on the inhibition: it is the drop in the measured response relative to a control, in per cent.

Inconclusive results are not listed. For part of these data: Entries with a potency or affinity are not part of this list. Active and inactive are the calls of the source. Rule as the data show it, unless noted: active = parasite load remaining mostly below about 12% (no sharp cut-off); inactive = mostly above about 10%.

For `c1cncc([C@H]2CCCCN2)c1`, the parasite load remaining in assay [1] is 92.6% (inactive). Also, in assay [1], the viability came to 99.3%. The fold change is 0.89 (inactive) in [2] (setting [19]) and 1.12 in assay [2] (setting [20]). Besides, the cell count in assay [2] (setting [21]) turned out to be 8860; in assay [2] (setting [22]), 9960.
As to `CC(C)[C@@]1(O)[C@H](OC(=O)c2ccc[nH]2)[C@]2(O)[C@]3(C)C[C@@]4(O)O[C@]5([C@@H](O)[C@H](C)CC[C@@]35O)[C@]2(O)[C@@]41C`, the fold fluorescence in [3] is 3.48 [at 101.3 µM] (inactive).
As to `O=c1ccc2cc(OC3O[C@H](CO)[C@@H](O)[C@H](O)[C@H]3O)c(O)cc2o1` (stereo partly drawn), the parasite load remaining in [1] was 70.5% (inactive). Also, the viability in assay [1] worked out at 96.1%. Moreover, the fold change in assay [2] (setting [19]) was 0.976 (inactive); in [2] (setting [20]), 0.932. Besides, the results for the cell count in assay [2] (setting [21]) and in assay [2] (setting [22]) were 9360 and 9590, respectively.
Take `CO[C@H]1C=C2CCN(C)[C@H]2C2c3cc4c(cc3C(=O)O[C@@H]21)OCO4` (stereo partly drawn): the parasite load remaining in assay [1] was 64.2% (inactive). In assay [1], the viability came out at 100%. Further, the fold change in assay [2] (setting [19]) was 0.936 (inactive); in assay [2] (setting [20]) it was 0.836. The cell count in [2] (setting [21]) amounted to 9140; in assay [2] (setting [22]) it was 9770.
Consider `CC[C@@H](C)C(=O)O[C@H]1[C@H](O)[C@H]2[C@@H](CN3C[C@@H](C)CC[C@H]3[C@@]2(C)O)C2C[C@]34O[C@@]5(O)[C@@H](OC(=O)[C@](C)(O)CC)CC[C@@]3(C)[C@@H]5[C@@H](OC(C)=O)[C@@H](OC(C)=O)[C@H]4[C@@]21O` (stereo partly drawn), for which the parasite load remaining in assay [1] was 119% (inactive). In addition, the viability in assay [1] turned out to be 111%. The fold change is 0.898 (inactive) in assay [2] (setting [19]) and 1.61 in assay [2] (setting [20]). In addition, the cell count in assay [2] (setting [21]) is 9180; in [2] (setting [22]), 10200.
As for `COc1ccc(C(=O)OC2C[C@H]3CC[C@H](C2)N3C)cc1OC` (stereo partly drawn), in assay [1], the parasite load remaining is 72.9% (inactive). For the same compound, in assay [1], the viability is 108%. Besides, the fold change in [2] (setting [19]) is 0.888 (inactive); in assay [2] (setting [20]), 1.53. In addition, the figures for the cell count in assay [2] (setting [21]) and in assay [2] (setting [22]) were 9600 and 10800, respectively.
As to `CC[C@H](C)[C@H]1O[C@]2(C=C[C@@H]1C)C[C@@H]1C[C@@H](C/C=C(\C)C(O[C@H]3C[C@H](OC)C(O[C@H]4C[C@H](OC)[C@@H](O)[C@H](C)O4)[C@H](C)O3)[C@@H](C)/C=C/C=C3\CO[C@@H]4[C@H](O)C(C)=C[C@@H](C(=O)O1)[C@]34O)O2` (stereo partly drawn), the fluorescence slope change in assay [4] is 61.5% (active).
Turning to `C=CCC1(CC(C)C)C(=O)NC(=O)NC1=O`, the inhibition in [5] is -3.41%. For the same compound, the score in assay [6] worked out at 0.97. The same compound had a rescue above control in assay [7] of 1.21. Also, the cytochrome c release ratio in [8] came to 0.94. The inhibition of aggregation in assay [9] was found to be 7.48%. For the same compound, the glutamate uptake change in assay [10] is 5.4%. This compound had an inclusion score in [11] of 2. Also, the aggregation suppression score in [12] amounted to 1.15.
As for `CN1CCN(C(=O)OC2c3nccnc3C(=O)N2c2ccc(Cl)cn2)CC1` (stereo not drawn), the period change in assay [13] is -0.19 h (inactive).
Turning to `C#CCN(C)[C@@H](C)Cc1ccccc1`, the period change in assay [13] is 0.185 h (inactive).
For the compound `COC(=O)[C@]1(O)C[C@@H]2O[C@@]1(C)n1c3ccccc3c3c4c(c5c6ccccc6n2c5c31)C(=O)NC4`, in assay [1], the parasite load remaining is 43.2% (inactive) and the viability was determined as 53.6%.
Regarding `C[C@H]1C2Cc3ccc(O)cc3[C@@]1(C)CCN2CC1CC1`, the inhibition in assay [14] is 0% (inactive). Besides, the fluorescence ratio (interference) in assay [15] was 1 (inactive).
Turning to `C=CC[C@]1(O)CC[C@H]2[C@@H]3CCC4=CC(=O)CCC4=C3C=C[C@@]21C`, the remaining NAD in assay [16] is 10 nM (inactive). The luciferase signal in assay [17] is 60 AU (inactive).
On the same counts, the results for `CC(=O)O[C@H]1C[C@H](O[C@H]2[C@@H](O)C[C@H](O[C@H]3[C@@H](O)C[C@H](O[C@H]4CC[C@@]5(C)[C@H](CC[C@@H]6[C@@H]5C[C@@H](O)[C@]5(C)[C@@H](C7=CC(=O)OC7)CC[C@]65O)C4)O[C@@H]3C)O[C@@H]2C)O[C@H](C)[C@H]1O[C@@H]1O[C@H](CO)[C@@H](O)[C@H](O)[C@H]1O` are 10 nM (inactive) and 44 AU (inactive).
With `CC(N)C(O)c1ccccc1` (stereo not drawn), the fluorescence slope change in assay [4] is 4.9% (inactive). In addition, the inhibition in assay [5] is -49.8%. This compound also yielded a score in assay [6] of 1.3. In addition, in [7], the rescue above control is -2.3. Also, in assay [8], the cytochrome c release ratio worked out at 0.86. The inhibition of aggregation in assay [9] amounted to 86.1%. In addition, in [10], the glutamate uptake change worked out at 4.9%. In addition, the inclusion score in assay [11] came out at 2. The same compound came in with an aggregation suppression score in assay [12] of 1.78.
For `C[N+]1([O-])[C@@H]2CC[C@H]1CC(OC(=O)C(CO)c1ccccc1)C2` (stereo partly drawn), the fluorescence slope change in [4] is 74.3% (active). The survival in assay [18] is 35.2 (inactive). For the same compound, in assay [1], the parasite load remaining was 113% (inactive) and the viability was 87.7%.
